Sampled rows, rich in hits. Any-hit rate of the full collection: about 18%.
TDP1 inh = TDP1 (human) enzyme inhibition; Q9NUW8; recombinant TDP1, AlphaScreen DNA substrate cleavage; Potency, µM (highest dose often 130 µM), without a hit: at the top dose activity change, negative = inhibition, hits mostly inhibitors; 0.28% of 350,000 active; AID 485290; note: potency is the fitted concentration of half-maximal effect; % is set by controls: 0 for no effect and ±100 for the full control effect; nearly all actives have a fitted effect of over 40% in size
Target sequence (Q9NUW8 whole entry, looked up): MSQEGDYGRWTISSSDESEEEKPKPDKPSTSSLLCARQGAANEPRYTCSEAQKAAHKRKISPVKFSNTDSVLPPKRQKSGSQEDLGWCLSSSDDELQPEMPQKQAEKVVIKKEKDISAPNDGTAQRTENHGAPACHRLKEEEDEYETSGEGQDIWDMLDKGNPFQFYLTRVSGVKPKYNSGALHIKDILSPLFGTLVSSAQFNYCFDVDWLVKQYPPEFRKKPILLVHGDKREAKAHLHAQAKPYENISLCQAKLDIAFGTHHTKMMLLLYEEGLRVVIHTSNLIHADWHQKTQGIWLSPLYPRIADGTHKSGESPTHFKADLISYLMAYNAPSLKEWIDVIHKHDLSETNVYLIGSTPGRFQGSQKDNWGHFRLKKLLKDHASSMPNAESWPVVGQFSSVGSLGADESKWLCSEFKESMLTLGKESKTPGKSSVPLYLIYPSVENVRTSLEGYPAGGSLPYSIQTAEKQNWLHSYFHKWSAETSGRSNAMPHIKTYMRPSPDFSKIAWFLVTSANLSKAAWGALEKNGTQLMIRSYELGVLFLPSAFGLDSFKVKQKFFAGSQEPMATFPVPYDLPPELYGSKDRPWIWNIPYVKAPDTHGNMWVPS
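Compounds were preincubated with Tdp1 (1 nM final) for 15 min at room temperature before substrate (15 nM final) started a 5 min reaction; beads (10 ug/ml final) were then added for 10 min before AlphaScreen detection.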
TGFb SMAD3 inh = blocks TGF-b signaling; AID 588855; 1.2% of 410,000 active; Potency, µM (doses to about 46.1 µM), for the others: at the top dose activity, negative = inhibition, hits mostly inhibitors; HepG2 CAGA-GFP TGF-b/SMAD3 reporter, GFP fluorescence, 18 h; TGF-beta stimulated, 500 pg/mL final; note: potency is the fitted concentration of half-maximal effect; % is set by controls: 0 for no effect and ±100 for the full control effect; nearly all actives have a fitted effect of over 65% in size
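HEPG2 CAGA-GFP reporter cells (1000/well, DMEM with 1% FBS) received compounds, then recombinant TGF-beta at 500 pg/mL final for 18 hours at 37 degrees C. Per-cell GFP summed per well was normalised to unstimulated and stimulated DMSO controls before curve fitting.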
DT40 TDP1 no CPT = qHTS for Inhibitors of human tyrosyl-DNA phosphodiesterase 1 (TDP1): qHTS in cells in absence of CPT; DT40 Tdp1-/- hTDP1 cells, no CPT, ATP luminescence, 48 h; Potency, µM (doses to about 46.2 µM), for inactives: top-dose activity change, negative = growth inhibition, usual class: inhibitors; 15% of 420,000 active; AID 686978, 2013; note: potency is the fitted concentration of half-maximal effect; % is set by controls: 0 for no effect and ±100 for the full control effect; nearly all actives have a fitted effect of over 55% in size
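Compound effects on proliferation are scored in DT40 Tdp1-/-;hTDP1 cells in the absence of CPT. ATP levels (CellTiter-Glo luminescence) are recorded after a ≥48 hr, 37 °C incubation.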
IL-1B inflam inh = inhibitors of inflammasome signaling (IL-1 beta secretion); 4.7% of 360,000 active; THP-1 LPS/ATP IL-1B secretion, AlphaLISA, 16 h; stronger effect = lower value; activity change, % at 57.5 µM; in the data active = activity change below about -50%; inconclusive = mostly about -30% to -49%; note: % is set by controls: 0 for no effect and ±100 for the full control effect
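THP-1 cells pretreated 1 hr with compounds (up to 57.5 uM final), then stimulated with LPS (250 ng/mL final) plus ATP (1.25 mM final); secreted IL-1B measured by AlphaLISA after 16 hr, decreased signal indicating inhibition.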
DT40 TDP1 CPT = growth inhibition of DT40 Tdp1-/-;hTDP1 cells with camptothecin (screen for TDP1 inhibitors); 12% of 420,000 active; AID 686979; chicken DT40 Tdp1-/-;hTDP1 cells + 20 nM CPT, ATP luminescence, 48 h; Potency, µM (highest dose often 46.2 µM), for the others: top-dose activity change, negative = growth inhibition, usual class: inhibitors; note: potency is the fitted concentration of half-maximal effect; % is set by controls: 0 for no effect and ±100 for the full control effect; nearly all actives have a fitted effect of over 55% in size
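Chicken DT40 Tdp1-/- cells complemented with human TDP1, 400 cells/well, exposed to compounds plus 20 nM camptothecin for at least 48 h at 37 C; viability read as ATP content by CellTiter-Glo luminescence.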
HepG2 tox = HepG2 cytotoxicity, counter-screen for TGF-b inhibitors | AID 588856 | 0.76% of 410,000 active | HepG2 CAGA-GFP viability, ATP luminescence, 18 h | Potency, µM (top dose mostly 46.1 µM), inactives show at the highest dose activity change, negative = cytotoxicity, most hits filed as cytotoxic; note: potency is the fitted concentration of half-maximal effect
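CellTiter-Glo luminescence gave cytotoxicity after 18 hours at 37 degrees C. The cells were HepG2 CAGA-GFP in 1% FBS DMEM, stimulated with 500 pg/mL TGF-beta after compound addition. %Activity was normalised to no-cell wells (complete cell-killing) and DMSO (no toxicity), and curves were fitted and classified.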
Numbers without * were called inactive; ? = inconclusive; . = no result shown; [ ] = another dose, or the depositor's remark. Unless noted, calls come from the whole dose curve; as a rule, active = well fitted curve in the direction sought with a large enough effect; inconclusive = small, poorly fitted or top-dose-only effect, or another doubt; inactive = no such curve, though single readings can be large; an effect the other way counts as inactive or inconclusive.

SMILES	TDP1 inh	TGFb SMAD3 inh	DT40 TDP1 no CPT	IL-1B inflam inh	DT40 TDP1 CPT	HepG2 tox
Cn1c(SCC(=O)Nc2ccc3nc(SCC(=O)N4CCCC4)sc3c2)nnc1-c1ccc(N)cc1	35.5µM*	8.8%	?	-6.4	?	-7.8%
CC(NC(=O)CN1C(=O)NC2(CCCC2)C1=O)c1ccc(Cl)cc1Cl (centres undefined)	0.0%	1.1%	?	-19.2	?	-12.5%
Cc1ccn(CC(=O)N2CCCC(N3CCN(c4ccc(F)cc4)CC3)C2)n1 (centres undefined)	.	0.1%	16.5%	0.0	-7.0%	0.1%
CCc1nc2c(OCc3ccc(Cl)cc3)cccn2c1N(C)C(=O)c1ccncc1	.	-14.0%	20.6µM*	-6.5	20.6µM*	-24.1%
COc1ccc(/C=C/c2nccc3ccccc23)cc1OC	.	?	14.1µM*	.	11.2µM*	-25.4%
COC/C=C/C1=CC2=CC(=O)C(C)(OC(=O)c3cnc4ccccc4n3)C(=O)C2=CN1CC1CC1 (centres undefined)	12.8%[12.3 µM]	-9.4%	?	2.8	-21.5%	-4.2%
COc1ccc(OCc2cc(C(=O)N(C)C(C)c3ccon3)no2)c(Cl)c1 (centres undefined)	1.7%	-1.1%	?	-1.8	?	-19.5%
COC(=O)c1cc(OC)c(OC)cc1NC(=O)c1c(-c2ccccc2Cl)noc1C	6.2%	-4.8%	13µM*	6.6	18.4µM*	4.1%
CCCc1c(C(=O)N/N=C/c2c[nH]c3ccccc23)nnn1-c1nonc1N	.	-1.7%	?	16.6	?	-24.7%

Source: PubChem BioAssay
